Unmarked numbers belong to inactive results. The rule behind the calls is not given here.

What all share (experiment): primary screen, binary call; higher = more effect of the substance
In one experiment the target is Factor Xa (bovine, UniProt P00743). On the set-up: screenings were carried out in duplicate in one independent experiment. The conditions noted are these: 200 µM. As for the experimental part:
Protease inhibitory assays were performed in transparent microtiter plates in a final volume of 200 µL with the use of chromogenic substrates. The reaction rates in the absence and in the presence of the inhibitor were measured; screenings were carried out in duplicate in one independent experiment and Ki values were determined in triplicate in two independent experiments.

Another experiment deals with 5-HT6 receptor (human, UniProt P50406). Details: hit call from the mean of at least two separate experiments. The conditions noted are these: 10 µM.
The target in the next experiment is 5-HT7b receptor (human, UniProt P34969). On the set-up: hit call from the mean of at least two separate experiments. The note with it: 10 µM.
5-HT7b receptor, sequence (P34969 whole entry, looked up): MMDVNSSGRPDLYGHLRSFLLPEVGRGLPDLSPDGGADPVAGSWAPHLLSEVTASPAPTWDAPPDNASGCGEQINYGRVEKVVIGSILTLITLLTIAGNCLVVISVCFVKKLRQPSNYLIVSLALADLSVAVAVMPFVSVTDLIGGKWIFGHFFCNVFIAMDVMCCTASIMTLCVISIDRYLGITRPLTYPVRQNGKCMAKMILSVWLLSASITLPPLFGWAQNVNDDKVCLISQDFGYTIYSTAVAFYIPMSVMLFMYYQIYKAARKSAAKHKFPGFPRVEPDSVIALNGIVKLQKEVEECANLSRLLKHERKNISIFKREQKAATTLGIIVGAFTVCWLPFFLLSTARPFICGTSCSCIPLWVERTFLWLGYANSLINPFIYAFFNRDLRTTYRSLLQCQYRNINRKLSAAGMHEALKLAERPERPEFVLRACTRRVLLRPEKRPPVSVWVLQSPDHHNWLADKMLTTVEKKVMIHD

5-HT6 receptor, sequence (P50406 whole entry, looked up): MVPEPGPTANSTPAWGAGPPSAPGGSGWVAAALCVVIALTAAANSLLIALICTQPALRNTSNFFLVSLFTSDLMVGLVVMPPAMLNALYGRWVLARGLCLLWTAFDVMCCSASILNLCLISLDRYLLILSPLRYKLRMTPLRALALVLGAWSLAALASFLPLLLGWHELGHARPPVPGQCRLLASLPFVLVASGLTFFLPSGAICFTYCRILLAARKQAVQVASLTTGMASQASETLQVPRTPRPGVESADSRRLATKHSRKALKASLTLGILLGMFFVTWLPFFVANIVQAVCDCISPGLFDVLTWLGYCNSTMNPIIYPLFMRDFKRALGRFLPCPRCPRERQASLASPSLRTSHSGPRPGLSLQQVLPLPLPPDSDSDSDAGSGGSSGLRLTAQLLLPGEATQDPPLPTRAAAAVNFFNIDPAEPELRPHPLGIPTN
Factor Xa, sequence (P00743 41-180 limits assumed): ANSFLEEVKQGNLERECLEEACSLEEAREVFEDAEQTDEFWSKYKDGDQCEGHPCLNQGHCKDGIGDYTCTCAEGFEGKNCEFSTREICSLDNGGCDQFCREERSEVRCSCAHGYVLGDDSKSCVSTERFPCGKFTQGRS
Factor Xa, sequence (P00743 234-492 limits assumed): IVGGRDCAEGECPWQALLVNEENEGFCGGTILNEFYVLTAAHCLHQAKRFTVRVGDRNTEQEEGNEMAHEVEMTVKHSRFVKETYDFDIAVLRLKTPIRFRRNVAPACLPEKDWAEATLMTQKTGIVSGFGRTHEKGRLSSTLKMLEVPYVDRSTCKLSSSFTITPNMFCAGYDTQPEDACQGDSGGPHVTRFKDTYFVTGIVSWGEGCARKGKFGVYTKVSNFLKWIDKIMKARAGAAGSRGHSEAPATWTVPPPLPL

With `O=C1NC2(CCCC2)Nc2ccccc21`, the “Factor Xa” value with Factor Xa was 0. The 5-HT6 with 5-HT6 receptor was 0. In the experiment with 5-HT7b receptor, the 5-HT7 is 0.
Turning to `c1ccc2c(N3CCNCC3)ccnc2c1`, the “Factor Xa” value in the experiment with Factor Xa was 0. In the experiment with 5-HT6 receptor, the 5-HT6 was 1 (active). In the experiment with 5-HT7b receptor, the 5-HT7 was 0.
`Fc1ccc2c(C3CCNCC3)c[nH]c2c1`: in the experiment with Factor Xa, the “Factor Xa” value was 0. Also, the 5-HT6 with 5-HT6 receptor was 1 (active). Also, in the experiment with 5-HT7b receptor, the 5-HT7 is 1 (active).
In the case of `Cn1c(CO)nc2ccccc21`, in the experiment with Factor Xa, the “Factor Xa” value is 0. In addition, the 5-HT6 in the experiment with 5-HT6 receptor was 0. Further, the 5-HT7 in the experiment with 5-HT7b receptor was 0.
For the molecule `COc1ccccc1CC1CCNCC1.Cl`, in the experiment with Factor Xa, the “Factor Xa” value was 1 (active). For the same molecule, the 5-HT6 with 5-HT6 receptor was 1 (active). Moreover, the 5-HT7 with 5-HT7b receptor is 1 (active).
Regarding `CCN(CC)c1cccc(C)c1`, the “Factor Xa” value with Factor Xa is 0. In addition, the 5-HT6 with 5-HT6 receptor is 0. Besides, the 5-HT7 in the experiment with 5-HT7b receptor was 0.
Take `Cc1cnc(C(F)(F)F)cn1`: the “Factor Xa” value in the experiment with Factor Xa was 0. In addition, the 5-HT6 with 5-HT6 receptor was 0. Further, in the experiment with 5-HT7b receptor, the 5-HT7 was 0.
For `O=C(CN1CCNCC1)c1ccccc1`, the “Factor Xa” value in the experiment with Factor Xa is 0. Besides, the 5-HT6 with 5-HT6 receptor was 0. In the experiment with 5-HT7b receptor, the 5-HT7 was 0.
Regarding `Oc1ccc(C2CCNCC2)cc1`, the “Factor Xa” value with Factor Xa was 0. Also, in the experiment with 5-HT6 receptor, the 5-HT6 is 0. In the experiment with 5-HT7b receptor, the 5-HT7 is 0.
As for `COc1ccc(C2=CCNCC2)cc1`, the “Factor Xa” value with Factor Xa is 0. Further, the 5-HT6 with 5-HT6 receptor is 0. Further, the 5-HT7 in the experiment with 5-HT7b receptor was 0.
For `COC(=O)c1c(C)nc(C2CC2)[nH]c1=O`, in the experiment with Factor Xa, the “Factor Xa” value was 0. For the same molecule, the 5-HT6 with 5-HT6 receptor was 0. For the same molecule, the 5-HT7 with 5-HT7b receptor is 0.
`N#CC1CCS(=O)(=O)C1` (stereo not drawn): in the experiment with Factor Xa, the “Factor Xa” value is 0. For the same molecule, the 5-HT6 in the experiment with 5-HT6 receptor was 0. The 5-HT7 with 5-HT7b receptor was 0.
For the molecule `CCCN1C(=O)CC(=O)NC1=S`, the “Factor Xa” value in the experiment with Factor Xa was 0. In addition, in the experiment with 5-HT6 receptor, the 5-HT6 was 0. The 5-HT7 in the experiment with 5-HT7b receptor was 0.
As to `CCc1nccn1CC(=O)O`, the “Factor Xa” value in the experiment with Factor Xa is 0. Besides, the 5-HT6 with 5-HT6 receptor was 0. Moreover, in the experiment with 5-HT7b receptor, the 5-HT7 was 0.
For the molecule `CCc1ccc(NC2=NCCCS2)cc1`, the “Factor Xa” value with Factor Xa was 0. In addition, the 5-HT6 with 5-HT6 receptor is 0. In addition, the 5-HT7 with 5-HT7b receptor was 0.
As to `Cc1ccc(-c2ccc(O)cc2)cc1`, the “Factor Xa” value with Factor Xa was 0. The 5-HT6 with 5-HT6 receptor is 0. The 5-HT7 in the experiment with 5-HT7b receptor is 0.

Values taken from paper PMC8159961, “Exploring protein hotspots by optimized fragment pharmacophores” (Nature Communications, 2021).
